Reference: PubChem BioAssay (EPA / NIEHS)
“And” between values parts separate entries of the source, which are not always exact repeats. Equal values may be shown once. Inconclusive results are not listed. A structure can be active in one record and inactive in another. The source made the active and inactive calls. How the source made its calls, unless noted: active means hit-call score of the fitted dose curve at least 0.9, where 1 is the maximum; inactive means score below 0.9.

Columns and labels:
[1] = target: Glucocorticoid receptor (Homo sapiens) (UniProt P04150); assay: ATG_GR_TRANS: Attagene TRANS-FACTORIAL HepG2 Assay for human Glucocorticoid Receptor (GR) (AID 2282978; active means hit-call score of the fitted dose curve at least 0.9, where 1 is the maximum;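 further: activators score as hits since higher reporter transcript over DMSO is fitted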); settings: HepG2 Attagene TRANS GR reporter, mRNA transcription
Outline: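 HepG2 cells transiently transfected with multiplexed reporter units in which chimeric NR-GAL4 proteins drive GAL4-UAS reporters; 24 h compound exposure. Reporter mRNA measured by RT-PCR, 6-FAM labelling, HpaI digestion and capillary electrophoresis; gain-of-signal fitted versus DMSO.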

[2] = target: Bile acid receptor (Homo sapiens) (UniProt Q96RI1); assay: ATG_FXR_TRANS: Attagene TRANS-FACTORIAL HepG2 Assay for Farnesoid X Receptor (FXR) (AID 2282979; active means hit-call score of the fitted dose curve at least 0.9, where 1 is the maximum;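 further: hits raise reporter mRNA above DMSO so AC50 marks FXR activation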); settings: HepG2 Attagene TRANS FXR-GAL4 reporter transcription
Bile acid receptor (Homo sapiens), sequence (Q96RI1 whole entry, looked up, the tested form may be a part): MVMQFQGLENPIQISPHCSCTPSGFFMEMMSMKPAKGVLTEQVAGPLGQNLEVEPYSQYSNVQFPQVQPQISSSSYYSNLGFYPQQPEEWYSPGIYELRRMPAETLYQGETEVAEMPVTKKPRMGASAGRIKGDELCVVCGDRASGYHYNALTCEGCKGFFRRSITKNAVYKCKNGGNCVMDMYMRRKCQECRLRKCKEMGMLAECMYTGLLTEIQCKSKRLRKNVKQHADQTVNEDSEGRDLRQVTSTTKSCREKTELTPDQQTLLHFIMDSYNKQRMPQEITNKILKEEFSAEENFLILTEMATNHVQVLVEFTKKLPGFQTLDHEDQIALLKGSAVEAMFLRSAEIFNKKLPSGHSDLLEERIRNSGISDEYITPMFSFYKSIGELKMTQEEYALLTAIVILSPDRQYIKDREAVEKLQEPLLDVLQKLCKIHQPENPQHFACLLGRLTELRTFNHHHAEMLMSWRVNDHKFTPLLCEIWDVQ
Outline: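 Reporter transcripts from transfected HepG2 cells were measured 24 h after dosing, using RT-PCR with capillary electrophoresis of 6-FAM-labelled fragments. The read-out reflects activity of exogenous FXR-Gal4 chimera on GAL4-UAS units, with induction relative to DMSO.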

[3] = ATG_M_06_TRANS: Attagene TRANS-FACTORIAL HepG2 Assay for M06 Transcription Factor (Internal Marker) (AID 2282983; active means hit-call score of the fitted dose curve at least 0.9, where 1 is the maximum;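 further: reporter transcript level by RT-PCR then capillary electrophoresis fluorescence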); settings: HepG2 Attagene TRANS M06 internal marker reporter
Outline: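 Background-control reporter readout: after 24 h chemical exposure of transiently transfected HepG2 (GAL4-UAS reporter units), mRNA quantified by RT-PCR with fluorescent labeling and capillary electrophoresis. Gain-of-signal fitting against DMSO baseline.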

[4] = target: Transcriptional activator Myb (Homo sapiens) (UniProt P10242); assay: ATG_Myb_CIS: Attagene CIS-FACTORIAL HepG2 Assay for human Myeloblastosis (Myb) Proto-Oncogene Transcription Factor (AID 2282986); settings: HepG2 Attagene CIS-FACTORIAL Myb reporter transcription; actives raise or lower the signal
Transcriptional activator Myb (Homo sapiens), sequence (P10242 whole entry, looked up): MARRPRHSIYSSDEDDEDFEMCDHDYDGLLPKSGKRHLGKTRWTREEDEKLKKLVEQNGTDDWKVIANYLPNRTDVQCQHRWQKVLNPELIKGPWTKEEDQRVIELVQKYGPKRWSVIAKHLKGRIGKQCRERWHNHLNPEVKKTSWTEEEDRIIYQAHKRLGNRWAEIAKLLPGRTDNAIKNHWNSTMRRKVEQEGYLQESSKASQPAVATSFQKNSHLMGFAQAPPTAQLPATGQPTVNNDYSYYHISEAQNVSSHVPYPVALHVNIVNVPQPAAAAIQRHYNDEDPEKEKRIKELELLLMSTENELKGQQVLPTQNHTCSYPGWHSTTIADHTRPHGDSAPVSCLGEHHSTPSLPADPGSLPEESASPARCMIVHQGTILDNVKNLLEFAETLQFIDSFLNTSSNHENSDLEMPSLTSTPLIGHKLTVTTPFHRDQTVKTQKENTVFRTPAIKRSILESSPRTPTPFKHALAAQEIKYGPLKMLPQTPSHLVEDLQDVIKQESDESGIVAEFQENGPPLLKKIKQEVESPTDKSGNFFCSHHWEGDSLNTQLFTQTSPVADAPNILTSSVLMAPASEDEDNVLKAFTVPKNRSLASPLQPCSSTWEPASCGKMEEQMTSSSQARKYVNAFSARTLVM
Outline: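 HepG2 cells were transiently transfected with cis-regulated multiple reporter transcription units reflecting endogenous Myb activity, then exposed to compound for 24 hours. Reporter mRNA was measured by RT-PCR with capillary electrophoresis; bidirectional fitting versus DMSO baseline.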

[5] = target: Nuclear respiratory factor 1 (Homo sapiens) (UniProt Q16656); assay: ATG_NRF1_CIS: Attagene CIS-FACTORIAL HepG2 Assay for human Nuclear Respiratory Factor 1 (NRF1) Orphan Gene (AID 2282987); settings: HepG2 NRF1 cis-element reporter, Attagene multiplex; actives raise or lower the signal
Nuclear respiratory factor 1 (Homo sapiens), sequence (Q16656 whole entry, looked up): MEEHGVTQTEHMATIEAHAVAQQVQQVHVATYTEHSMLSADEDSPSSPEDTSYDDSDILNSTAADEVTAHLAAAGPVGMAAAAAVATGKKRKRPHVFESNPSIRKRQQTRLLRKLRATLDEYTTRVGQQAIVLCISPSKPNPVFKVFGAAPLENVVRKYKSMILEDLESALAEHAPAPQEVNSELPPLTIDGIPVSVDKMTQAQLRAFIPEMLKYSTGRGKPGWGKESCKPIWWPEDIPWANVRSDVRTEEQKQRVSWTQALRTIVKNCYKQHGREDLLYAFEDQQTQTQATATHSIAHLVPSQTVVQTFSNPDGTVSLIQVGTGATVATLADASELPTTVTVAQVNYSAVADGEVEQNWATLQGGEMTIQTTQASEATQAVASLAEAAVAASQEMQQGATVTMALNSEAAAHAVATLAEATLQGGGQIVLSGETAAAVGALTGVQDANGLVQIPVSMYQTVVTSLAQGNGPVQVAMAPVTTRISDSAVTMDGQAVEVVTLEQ
Outline: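 HepG2 cells transiently transfected with multiple reporter transcription units under cis-regulatory promoter control, so endogenous transcription-factor activity is read. After 24 h compound exposure, reporter mRNA quantified by RT-PCR, fluorescent labelling, HpaI digestion and capillary electrophoresis; bidirectional fitting versus DMSO.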

[6] = ATG_NFI_CIS: Attagene CIS-FACTORIAL HepG2 Assay for human Nuclear Factor I (NFI) (AID 2282989); settings: HepG2 cis-regulatory reporter, NFI response element transcription; actives raise or lower the signal
Outline: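 After transient transfection of HepG2 with cis-promoter reporter constructs and 24 h dosing, RNA is reverse-transcribed, amplified, 6-FAM end-labelled and HpaI-digested before capillary analysis. Bidirectional curve fitting against DMSO.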

[7] = target: Myc proto-oncogene protein (Homo sapiens) (UniProt P01106); assay: ATG_Myc_CIS: Attagene CIS-FACTORIAL HepG2 Assay for human Myelocytomatosis (Myc) Proto-Oncogene Transcription Factor (AID 2282990); settings: HepG2, Attagene cis-reporter transcription factor activity; actives raise or lower the signal
Myc proto-oncogene protein (Homo sapiens), sequence (P01106 whole entry, looked up): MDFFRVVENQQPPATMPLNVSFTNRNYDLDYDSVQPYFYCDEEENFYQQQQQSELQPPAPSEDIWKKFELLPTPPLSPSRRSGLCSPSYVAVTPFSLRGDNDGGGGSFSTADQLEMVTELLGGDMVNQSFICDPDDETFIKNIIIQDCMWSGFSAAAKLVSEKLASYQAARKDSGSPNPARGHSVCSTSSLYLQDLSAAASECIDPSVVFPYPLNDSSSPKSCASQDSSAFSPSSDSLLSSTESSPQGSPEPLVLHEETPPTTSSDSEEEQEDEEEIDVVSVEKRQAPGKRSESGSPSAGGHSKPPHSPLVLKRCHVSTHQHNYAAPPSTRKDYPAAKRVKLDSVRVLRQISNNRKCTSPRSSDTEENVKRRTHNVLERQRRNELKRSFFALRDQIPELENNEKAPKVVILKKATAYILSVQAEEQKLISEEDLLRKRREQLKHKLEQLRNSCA
Outline: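 Transiently transfected HepG2 cells bearing cis-promoter reporter units for endogenous transcription factors; 24 h exposure. Reporter mRNA measured by RT-PCR, 6-FAM primer extension, HpaI cut and capillary electrophoresis; bidirectional fit relative to DMSO.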

[8] = ATG_NRF2_ARE_CIS: Attagene CIS-FACTORIAL HepG2 Assay for human Nuclear Factor Erythroid 2 Related Factor 2 (NFR2) response to Antioxidant Response Elements (ARE) (AID 2282992); settings: HepG2 Attagene ARE/NRF2 reporter, transcription factor activity; actives raise or lower the signal
Outline: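 Readout: reporter mRNA quantified by RT-PCR plus FAM-labelled primer extension, HpaI digestion and capillary electrophoresis, 24 h after dosing transfected HepG2 cells. Gain or loss of signal is fitted bidirectionally against DMSO baseline.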

[9] = ATG_Oct_MLP_CIS: Attagene CIS-FACTORIAL HepG2 Assay for human Octamer-Binding Transcription Factor (Oct) (AID 2282993); settings: HepG2 Attagene cis-factorial Oct reporter, mRNA; actives raise or lower the signal
Outline: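 Cells of the HepG2 line express promoter-controlled reporter sequences whose mRNA levels, after 24 h treatment, are measured by RT-PCR and capillary electrophoresis. Increases and decreases are scored relative to DMSO.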

[10] = target: Cellular tumor antigen p53 (Homo sapiens) (UniProt P04637); assay: ATG_p53_CIS: Attagene CIS-FACTORIAL HepG2 Assay for human p53 Transcription Factor (AID 2282994); settings: HepG2 p53 cis-element reporter, Attagene mRNA; actives raise or lower the signal
Cellular tumor antigen p53 (Homo sapiens), sequence (P04637 whole entry, looked up): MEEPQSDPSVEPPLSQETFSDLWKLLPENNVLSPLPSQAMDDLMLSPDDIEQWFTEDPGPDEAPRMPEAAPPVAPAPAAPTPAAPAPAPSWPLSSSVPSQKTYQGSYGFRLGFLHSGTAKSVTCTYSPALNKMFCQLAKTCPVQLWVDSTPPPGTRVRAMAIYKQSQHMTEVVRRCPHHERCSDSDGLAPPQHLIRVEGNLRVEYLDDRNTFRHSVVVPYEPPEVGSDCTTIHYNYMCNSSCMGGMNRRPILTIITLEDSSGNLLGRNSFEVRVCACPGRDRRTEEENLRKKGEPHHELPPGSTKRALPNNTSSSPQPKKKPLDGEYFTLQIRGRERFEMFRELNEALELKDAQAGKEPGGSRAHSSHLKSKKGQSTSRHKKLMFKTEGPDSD
Outline: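 Read-out: reporter mRNA by RT-PCR plus capillary electrophoresis with fluorescence detection. Human HepG2 liver cells carried transfected multi-reporter cis-element constructs, dosed 24 h. Gain or loss of signal fitted bidirectionally against DMSO control.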

[11] = BSK_3C_TissueFactor: BioMAP Diversity Plus: 3C Assay for Tissue Factor Biomarker Activity (AID 2282997); settings: BioMAP 3C HUVEC, tissue factor biomarker readout; actives raise or lower the signal
Outline: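 Tissue factor on primary human umbilical vein endothelium was read by ELISA 24 h after dosing, gain or loss relative to DMSO. Cytotoxicity ran alongside via SRB (0.1%, TCA-fixed, 560 nm).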

[12] = BSK_3C_uPAR: BioMAP Diversity Plus: 3C Assay for Urokinase-type plasminogen activator receptor (uPAR) Biomarker Activity (AID 2282998); settings: BioMAP 3C HUVEC, uPAR biomarker ELISA; actives raise or lower the signal
Outline: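 Endothelial primary cells of human umbilical vein origin received test chemical; 24 h later uPAR was assayed by ELISA. Fitting was bidirectional, DMSO as negative control.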

[13] = BSK_3C_VCAM1: BioMAP Diversity Plus: 3C Assay for Vascular cell adhesion molecule 1 (VCAM1) Biomarker Activity (AID 2282999); settings: BioMAP 3C HUVEC, VCAM1 ELISA, cytokine-stimulated; actives raise or lower the signal
Outline: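 HUVEC primary cells, 24 h compound exposure; VCAM-1 by ELISA; gain/loss of signal fitted bidirectionally vs DMSO baseline.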

[14] = BSK_4H_Eotaxin3: BioMAP Diversity Plus: 4H Assay for Eotaxin 3 Biomarker Activity (AID 2283000); settings: primary human endothelial cells (HUVEC); actives raise or lower the signal
Outline: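 Human umbilical vein endothelial cells (BSK_4H system) dosed with test chemical; Eotaxin-3 (CCL26) measured by ELISA 24 h after dosing. Bidirectional curve fitting relative to DMSO negative control as baseline.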

[15] = target: human Peroxisome Proliferator-activated Receptor alpha (PPARa), PPARA (gene 5465) (UniProt Q07869); assay: ATG_PPARa_TRANS: Attagene TRANS-FACTORIAL HepG2 Assay for human Peroxisome Proliferator-activated Receptor alpha (PPARa) (AID 2283001; active means hit-call score of the fitted dose curve at least 0.9, where 1 is the maximum)
human Peroxisome Proliferator-activated Receptor alpha (PPARa), PPARA (gene 5465), sequence (Q07869 whole entry, looked up, the tested form may be a part): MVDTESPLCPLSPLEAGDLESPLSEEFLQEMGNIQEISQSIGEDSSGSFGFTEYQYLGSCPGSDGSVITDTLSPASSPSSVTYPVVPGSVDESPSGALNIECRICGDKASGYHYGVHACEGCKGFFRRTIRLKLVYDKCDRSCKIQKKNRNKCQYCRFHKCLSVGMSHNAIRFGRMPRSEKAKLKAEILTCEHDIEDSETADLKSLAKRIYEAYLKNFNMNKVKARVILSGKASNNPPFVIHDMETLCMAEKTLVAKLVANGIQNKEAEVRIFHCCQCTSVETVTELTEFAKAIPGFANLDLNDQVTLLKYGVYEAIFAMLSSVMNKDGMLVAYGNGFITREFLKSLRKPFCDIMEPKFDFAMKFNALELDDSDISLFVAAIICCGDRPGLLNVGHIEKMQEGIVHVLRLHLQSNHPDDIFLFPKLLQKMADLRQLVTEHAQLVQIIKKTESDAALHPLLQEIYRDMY
Outline: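 Transient HepG2 transfection, GAL4-UAS reporters, NR-Gal4 chimeras; 24 h compound exposure. Readout: reporter transcripts by RT-PCR, 6-FAM primer extension, HpaI digest, capillary electrophoresis. Positive direction vs DMSO baseline.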

[16] = target: Nuclear receptor subfamily 4 group A member 2 (Homo sapiens) (UniProt P43354); assay: ATG_NURR1_TRANS: Attagene TRANS-FACTORIAL HepG2 Assay for human Nuclear Receptor Related Protein 1 (NURR1) (AID 2282985; active means hit-call score of the fitted dose curve at least 0.9, where 1 is the maximum); settings: HepG2 Attagene TRANS reporter, mRNA readout
Nuclear receptor subfamily 4 group A member 2 (Homo sapiens), sequence (P43354 whole entry, looked up, the tested form may be a part): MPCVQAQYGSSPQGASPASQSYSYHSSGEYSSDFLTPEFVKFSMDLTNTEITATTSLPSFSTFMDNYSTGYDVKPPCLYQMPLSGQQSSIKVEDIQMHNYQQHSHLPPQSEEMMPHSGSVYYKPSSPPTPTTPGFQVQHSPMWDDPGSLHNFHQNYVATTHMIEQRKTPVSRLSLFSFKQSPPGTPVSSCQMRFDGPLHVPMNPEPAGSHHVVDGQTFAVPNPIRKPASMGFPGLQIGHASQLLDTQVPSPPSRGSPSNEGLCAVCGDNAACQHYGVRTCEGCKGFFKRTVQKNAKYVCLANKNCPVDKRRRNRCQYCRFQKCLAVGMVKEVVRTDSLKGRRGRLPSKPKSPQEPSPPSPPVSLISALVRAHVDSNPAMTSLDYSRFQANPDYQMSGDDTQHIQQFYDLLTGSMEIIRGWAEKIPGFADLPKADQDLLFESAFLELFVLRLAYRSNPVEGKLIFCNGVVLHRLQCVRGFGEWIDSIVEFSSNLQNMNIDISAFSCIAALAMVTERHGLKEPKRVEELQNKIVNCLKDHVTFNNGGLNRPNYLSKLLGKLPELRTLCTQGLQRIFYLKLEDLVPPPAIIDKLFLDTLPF
Outline: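 Read-out: reporter mRNA induction by RT-PCR plus capillary electrophoresis with fluorescence detection, after 24 h dosing of transfected HepG2 cells. Exogenous NR-Gal4 chimera activity drives GAL4-UAS reporter; activity fitted upward versus DMSO.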

[17] = ATG_NF_kB_CIS: Attagene CIS-FACTORIAL HepG2 Assay for human Nuclear Factor Kappa B (NF-kB) (AID 2282991); settings: HepG2 Attagene cis-factorial NF-kB reporter mRNA; actives raise or lower the signal
Outline: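 HepG2 cells transiently transfected with multiplexed cis-element reporter units measuring endogenous transcription factor activity; reporter mRNA read 24 h after dosing by RT-PCR, fluorescent labelling, HpaI digestion and capillary electrophoresis. Bidirectional fit against DMSO baseline.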

[18] = target: Oxysterols receptor LXR-beta (Homo sapiens) (UniProt P55055); assay: ATG_LXRb_TRANS: Attagene TRANS-FACTORIAL HepG2 Assay for human Liver X Receptor beta (LXRb) (AID 2282981; active means hit-call score of the fitted dose curve at least 0.9, where 1 is the maximum); settings: HepG2 Attagene TRANS GAL4-LXRb reporter, mRNA
Oxysterols receptor LXR-beta (Homo sapiens), sequence (P55055 whole entry, looked up, the tested form may be a part): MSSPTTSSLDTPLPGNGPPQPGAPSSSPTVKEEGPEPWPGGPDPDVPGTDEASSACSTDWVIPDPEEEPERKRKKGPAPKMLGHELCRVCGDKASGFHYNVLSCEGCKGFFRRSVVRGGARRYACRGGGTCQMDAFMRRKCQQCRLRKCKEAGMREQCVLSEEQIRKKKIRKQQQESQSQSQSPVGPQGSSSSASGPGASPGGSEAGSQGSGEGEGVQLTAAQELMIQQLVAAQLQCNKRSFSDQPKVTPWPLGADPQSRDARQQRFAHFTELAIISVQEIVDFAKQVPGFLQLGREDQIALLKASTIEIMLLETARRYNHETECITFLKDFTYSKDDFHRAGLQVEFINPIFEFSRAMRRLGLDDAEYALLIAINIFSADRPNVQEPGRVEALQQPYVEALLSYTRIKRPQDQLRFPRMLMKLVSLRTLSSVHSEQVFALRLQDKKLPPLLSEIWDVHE
Outline: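 Readout: fluorescent reporter mRNA fragments resolved by capillary electrophoresis after RT-PCR. System: transiently transfected human HepG2, exogenous LXRb-Gal4 chimera driving GAL4-UAS reporter, 24 h dosing. Activity fitted upward against DMSO baseline.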

[19] = target: Hepatocyte nuclear factor 4-alpha (Homo sapiens) (UniProt P41235); assay: ATG_HNF4a_TRANS: Attagene TRANS-FACTORIAL HepG2 Assay for human Hepatocyte Nuclear Factor 4 alpha (HNF4a) (AID 2282982; active means hit-call score of the fitted dose curve at least 0.9, where 1 is the maximum); settings: HepG2 HNF4a transactivation reporter, mRNA readout
Hepatocyte nuclear factor 4-alpha (Homo sapiens), sequence (P41235 whole entry, looked up): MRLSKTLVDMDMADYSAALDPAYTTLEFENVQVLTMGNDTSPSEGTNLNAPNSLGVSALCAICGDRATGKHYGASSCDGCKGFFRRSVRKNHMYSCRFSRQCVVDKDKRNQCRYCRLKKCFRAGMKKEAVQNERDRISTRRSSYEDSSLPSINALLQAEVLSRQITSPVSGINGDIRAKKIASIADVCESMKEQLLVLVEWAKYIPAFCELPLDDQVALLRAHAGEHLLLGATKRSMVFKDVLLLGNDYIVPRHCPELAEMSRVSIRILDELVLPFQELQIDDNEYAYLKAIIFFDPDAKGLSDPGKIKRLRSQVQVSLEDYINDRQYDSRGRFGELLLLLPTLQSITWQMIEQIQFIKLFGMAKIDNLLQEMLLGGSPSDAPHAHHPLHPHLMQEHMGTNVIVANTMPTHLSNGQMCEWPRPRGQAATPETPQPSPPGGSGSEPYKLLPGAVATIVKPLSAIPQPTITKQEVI
Outline: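 Transient MRTU transfection of HepG2, 24 h dosing. Readout: reporter mRNA via RT-PCR + capillary electrophoresis, fluorescence; activity fit upward relative to DMSO control.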

[20] = ATG_M_32_TRANS: Attagene TRANS-FACTORIAL HepG2 Assay for M32 Transcription Factor (Internal Marker) (AID 2282984; active means hit-call score of the fitted dose curve at least 0.9, where 1 is the maximum;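 further: transcript level of a background control reporter unit measured by RT-PCR and capillary electrophoresis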); settings: HepG2 Attagene TRANS M32 internal marker reporter
Outline: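 Read-out: fluorescent reporter cDNA fragments resolved by capillary electrophoresis after RT-PCR of total RNA. Transfected HepG2 cells were exposed to chemical for 24 h. Activity scored in the positive direction relative to DMSO.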

Measured: AC50

CCc1nc(N)nc(N)c1-c1ccc(Cl)cc1
active: [5] 48.8 µM | [7] 166 µM | [8] 2.15 µM | [9] 138 µM | [10] 30.3 µM
not listed: [16] | [17] | [18] | [19] | [20]
inactive: all other assays above

Cc1cc(Cc2ccc(N)c(C)c2)ccc1N
not listed: [15] | [18] | [19] | [20]
inactive: all other assays above

OCC(CO)n1cnc(-c2ccc(F)cc2)c1-c1ccnc(Oc2ccccc2)n1
active: [8] 25.3 µM
not listed: [2] | [16] | [19] | [20]
inactive: all other assays above

CC(C)OC(=O)C(C)(C)Oc1ccc(C(=O)c2ccc(Cl)cc2)cc1
active: [2] 26.8 µM | [16] 26.9 µM | [8] 25 µM | [9] 19.8 µM | [12] 30.6 µM | [14] 32.4 µM
not listed: [10] | [15] | [18] | [20]
inactive: all other assays above

CN(C)C(=O)NC1(c2ccccc2)CCN(CC[C@@]2(c3ccc(F)c(F)c3)CN(C(=O)c3ccccc3)CCO2)CC1
active: [8] 40.8 µM | [9] 100 µM | [10] 100 µM
not listed: [3] | [15] | [16] | [17] | [18] | [19] | [20]
inactive: all other assays above

CC(C)(O)c1ccc(CNC(=O)c2cccnc2Oc2ccc(F)cc2)cc1
active: [8] 40.7 µM
not listed: [2] | [3] | [16] | [17] | [19]
inactive: all other assays above

CCCCc1nc2cccnc2n1Cc1ccc(-c2ccccc2-c2nnn[nH]2)cc1
not listed: [3] | [8] | [16] | [19]
inactive: all other assays above

CC(COCC(C)OC(=O)c1ccccc1)OC(=O)c1ccccc1 (centres undefined)
not listed: [8] | [10] | [16] | [17] | [18] | [20]
inactive: all other assays above

O=C(Oc1ccccc1)c1cccc(C(=O)Oc2ccccc2)c1
not listed: [8] | [10] | [17] | [18] | [19]
inactive: all other assays above

NC(=Nc1ccccc1)Nc1ccccc1
active: [8] 5.38 µM | [9] 43.9 µM | [10] 6.23 µM | [14] 6.06 µM
not listed: [16] | [17]
inactive: all other assays above

Cn1cnc2c1c(=O)[nH]c(=O)n2C
not listed: [10] | [15] | [18] | [19] | [20]
inactive: all other assays above

CCCCC(CC)COC(=O)CCCCCCCC(=O)OCC(CC)CCCC (centres undefined)
not listed: [19] | [20]
inactive: all other assays above

CN(C)CCCN1c2ccccc2Sc2ccc(Cl)cc21
active: [8] 11.1 µM | [9] 11.1 µM | [10] 6.92 µM | [11] 5.43 µM | [12] 25.1 µM | [13] 36.8 µM | [14] 35.9 µM
not listed: [19]
inactive: all other assays above

CCCCC(CC)COP(=O)(OCC(CC)CCCC)OCC(CC)CCCC (centres undefined)
active: [12] 12.5 µM | [13] 20 µM | [14] 20 µM
not listed: [8] | [15] | [16] | [18] | [19] | [20]
inactive: all other assays above

CC(=O)S[C@H](C(=O)N[C@H]1Cc2ccccc2[C@H]2CCC[C@@H](C(=O)O)N2C1=O)C(C)C
not listed: [3] | [8] | [15] | [19] | [20]
inactive: all other assays above
